Our source for the Potency and outcome values is PubChem BioAssay (Tox21).

Unmarked numbers belong to inactive results. Results filed as inconclusive are left out. Active and inactive are the calls of the source. Unless noted, the call rests on the fitted dose curve; in most records, active means well fitted curve in the direction sought with a large enough effect in the repeat runs; inconclusive means weak or mixed curves; inactive means no such curve, though single readings can be large; an effect the other way counts as inactive or inconclusive.

Test [1] can be described thus: qHTS assay for small molecule agonists of the p53 signaling pathway (AID 651631; calls by dose curve; further: nearly all actives have a fitted effect of over 15% in size). The gist of the method:
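Agonist mode screen using a stably integrated beta-lactamase gene under p53 response elements in HCT-116 cells. Compound exposure lasts 16 h at 37 °C; fluorescence intensity is measured following 2 h FRET substrate loading.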
For orientation: In qHTS, concentration-response curves come from the screen itself.

The nature of test [2]: qHTS assay for small molecules that induce genotoxicity in human embryonic kidney cells expressing luciferase-tagged ATAD5 (AID 651632). Further: nearly all actives have a fitted effect of over 15% in size. Further: potency means the concentration at half of the fitted maximal effect. A digest of the protocol:
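A rise in luciferase signal from ATAD5-tagged HEK293T cells marks genetic stress. Cells were exposed to compounds for 16 hr at 37C, 5% CO2, then luciferase was quantified after a 30 min room-temperature incubation with Amplite.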

The nature of test [3]: qHTS assay for small molecule agonists of the p53 signaling pathway - cell viability (AID 651633; calls by dose curve;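 further: p53RE-bla HCT reporter cells with a stable beta-lactamase p53 reporter; series mostly up to about 83 µM; nearly all actives have a fitted effect of over 30% in size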). The gist of the method:
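p53RE-bla cells were treated with compound for 16 hours at 37 C. Cytotoxicity was then measured as CellTiter-Glo luminescence after 30 min at room temperature.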

The nature of test [4]: qHTS assay for small molecules that induce genotoxicity in human embryonic kidney cells expressing luciferase-tagged ATAD5 - cell viability (AID 651634; calls by dose curve; further: nearly all actives have a fitted effect of over 25% in size). The gist of the method: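 Cytotoxicity counter-readout: after 15.5 hr compound treatment at 37C, live-cell protease activity in ATAD5-luciferase HEK293T cells measured by CellTiter-Fluor fluorescence, 30 min development at 37C.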

The nature of test [5]: qHTS assay for small molecule disruptors of the mitochondrial membrane potential - cell viability (AID 720634; calls by dose curve;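 further: human HepG2 liver cancer cells; series mostly up to about 83 µM; nearly all actives have a fitted effect of over 20% in size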). A digest of the protocol: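 Cytotoxicity was quantified from ATP content by CellTiter-Glo luminescence in the same wells as the MMP dye read-out. HepG2 (2,000 cells/well) were plated overnight and exposed to compounds for 1 hr at 37 C.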
Test [6] is described as follows: qHTS assay to test for compound auto fluorescence at 535 nm (green) in HepG2 cells (AID 720675).
Test [7] is described as follows: qHTS assay to test for compound auto fluorescence at 460 nm (blue) in HEK293 cells (AID 720678). The gist of the method:
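HEK293 cells (2,000 per well, medium with 10% dialyzed FBS) attached for 4-5 hr at 37C, then received compound and stood overnight at 37C, 5% CO2. Blue fluorescence was read at Ex/Em 405/460 nm and expressed relative to triamterene.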

The nature of test [8]: qHTS assay to test for compound auto fluorescence at 590 nm (red) in HEK293 cells (AID 720679). A digest of the protocol:
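HEK293 cells (2,000/well, medium with 10% dialyzed FBS) attached for 4-5 hr at 37C, received 23 nL compound and were incubated overnight at 37C, 5% CO2. Red fluorescence was then read at 540/590nm Ex/Em, referenced to Rose Bengal sodium.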

The nature of test [9]: qHTS assay to test for compound auto fluorescence at 535 nm (green) in HEK293 cells (AID 720680).
Test [10] in a line: qHTS assay to test for compound auto fluorescence at 460 nm (blue) in HEK293 cell free culture (AID 720681). A digest of the protocol:
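Compounds were added to cell-free DMEM with 10% FBS and fluorescence read directly. The blue channel used 405 nm excitation and 460 nm emission, with triamterene as the reference fluorophore.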

The nature of test [11]: qHTS assay to test for compound auto fluorescence at 535 nm (green) in HEK293 cell free culture (AID 720682). The gist of the method: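 No cells present: wells hold DMEM supplemented with 10% FBS, into which compound or vehicle is pinned. Green emission is then recorded (485 nm excitation, 535 nm emission) and scaled to fluorescein.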
The nature of test [12]: qHTS assay to test for compound auto fluorescence at 590 nm (red) in HEK293 cell free culture (AID 720683). The gist of the method:
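Cell-free wells of DMEM with 10% FBS received compound, and intrinsic fluorescence was read at excitation/emission 540/590 nm. Values expressed as equivalence to Rose Bengal sodium.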

Test [13] can be described thus: qHTS assay to test for compound auto fluorescence at 590 nm (red) in HepG2 cell free culture (AID 720684). The gist of the method:
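Auto fluorescence equivalency versus Rose Bengal sodium, red channel Ex/Em 540/590 nm; compounds in cell-free MEM/10% FBS; DMSO vehicle control.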

Test [14] is described as follows: qHTS assay to test for compound auto fluorescence at 460 nm (blue) in HepG2 cell free culture (AID 720685). A digest of the protocol: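 Cell-free plates of MEM plus 10% FBS received 23 nL compound or DMSO vehicle; blue-channel (405/460 nm) intensity scored against triamterene as reference fluorophore.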
The nature of test [15]: qHTS assay to test for compound auto fluorescence at 535 nm (green) in HepG2 cell free culture (AID 720686).
A short description of test [16]: qHTS assay to test for compound auto fluorescence at 460 nm (blue) in HepG2 cells (AID 720687). A digest of the protocol: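 HepG2 cells in MEM with 10% FBS, attached overnight at 37 C, were exposed to compound or DMSO for 1 hr at 37 C, 5% CO2. Blue fluorescence was read at 405/460 nm, with triamterene as reference fluorophore.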
In test [17] the target is Glucocorticoid receptor (Homo sapiens) (UniProt P04150). Put plainly: qHTS assay to identify small molecule agonists of the glucocorticoid receptor (GR) signaling pathway (AID 720691; active means well fitted activation curve with a large enough effect in the signal ratio in the repeat runs, not every such curve was filed as active; the % refers to the signal ratio). The gist of the method:
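Agonist-mode qHTS in HeLa cells stably expressing a glucocorticoid-response-element beta-lactamase reporter. Fluorescence intensity read with FRET substrate (2 h, room temperature) after 18 h compound treatment at 37 C.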

Test [18] shares this target. Put plainly: qHTS assay to identify small molecule antagonists of the glucocorticoid receptor (GR) signaling pathway (AID 720692; active means well fitted inhibition curve with a large enough effect in the signal ratio in the repeat runs, not every such curve was filed as active; the % refers to the signal ratio). The gist of the method: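 Inhibition of dexamethasone-driven (5 nM final) beta-lactamase expression was measured in GRE-reporter HeLa cells over 18 h at 37C. Fluorescence was read after 2 h with the B/G FRET substrate at room temperature.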

A short description of test [19]: qHTS assay for small molecule disruptors of the mitochondrial membrane potential (AID 720635). Further: potency means the concentration at half of the fitted maximal effect. A digest of the protocol:
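HepG2 cells exposed to compound 1 hr at 37C, then Mito-MPS dye 30 min. Ratio read of aggregate (540/590 nm) versus monomer (490/535 nm) fluorescence.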

Test [20] in a line: qHTS assay to test for compound auto fluorescence at 590 nm (red) in HepG2 cells (AID 720674). A digest of the protocol: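 Fluorescence at 590 nm emission following 540 nm excitation was recorded from HepG2 wells one hour after compound transfer, with DMSO-only wells as vehicle and Rose Bengal sodium equivalency as the scale.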

Chain of Glucocorticoid receptor (Homo sapiens) (P04150 whole entry, looked up): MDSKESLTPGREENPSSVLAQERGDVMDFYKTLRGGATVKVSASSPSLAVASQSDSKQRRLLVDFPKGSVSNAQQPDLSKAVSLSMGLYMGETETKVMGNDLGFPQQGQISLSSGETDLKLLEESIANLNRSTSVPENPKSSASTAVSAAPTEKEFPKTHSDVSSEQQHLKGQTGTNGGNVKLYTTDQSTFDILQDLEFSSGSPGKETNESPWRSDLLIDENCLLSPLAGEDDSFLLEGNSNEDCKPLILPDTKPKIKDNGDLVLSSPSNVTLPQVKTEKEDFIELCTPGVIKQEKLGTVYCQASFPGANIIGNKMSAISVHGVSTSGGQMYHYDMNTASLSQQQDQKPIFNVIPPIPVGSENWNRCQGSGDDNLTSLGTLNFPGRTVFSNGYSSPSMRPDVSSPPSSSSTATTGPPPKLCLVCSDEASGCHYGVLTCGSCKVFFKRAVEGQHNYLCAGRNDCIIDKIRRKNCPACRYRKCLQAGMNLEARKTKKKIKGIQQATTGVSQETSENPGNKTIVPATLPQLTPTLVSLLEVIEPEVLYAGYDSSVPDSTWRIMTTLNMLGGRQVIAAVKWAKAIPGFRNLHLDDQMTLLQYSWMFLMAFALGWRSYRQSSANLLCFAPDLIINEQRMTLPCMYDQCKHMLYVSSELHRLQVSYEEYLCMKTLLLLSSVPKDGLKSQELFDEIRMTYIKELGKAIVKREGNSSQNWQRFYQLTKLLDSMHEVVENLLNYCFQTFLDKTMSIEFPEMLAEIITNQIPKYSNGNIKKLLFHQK

Consider `CO[Si](OC)(OC)OC`, for which the Potency result in [1], in [2], in test [3], in test [4], in [5] and in test [7] was “inactive” each time. In addition, the Potency entry in test [10], in [14], in test [16], in test [17] and in test [18] was “inactive” in each case. The result in [6], in [8], in [9], in test [11], in test [12] and in test [13] was inactive. Besides, in test [15], the call was inactive.
`Oc1ccc2c(c1)OC[C@@H](N1CCC(O)(c3ccc(F)cc3)CC1)[C@H]2O`: the Potency entry in test [1], in test [3], in test [4], in test [7], in [10] and in test [14] was “inactive” in each case. Further, the Potency entry in test [16], in test [17] and in [18] was “inactive” each time. Moreover, the Potency in [2] is 7.5 µM (active); in test [19], 33.5 µM (active). Moreover, the compound was classed as inactive in [20], in [6], in test [8], in test [9], in test [11] and in test [12]. Also, the call in test [13] and in test [15] was inactive.
On to `O=[N+]([O-])c1ccc(CCO)cc1`, for which the Potency entry in test [1], in test [2], in test [3], in [4], in test [5] and in test [10] was “inactive” each time. The Potency result in test [14], in [16], in [17] and in test [18] was “inactive” each time. The result in [20], in [6], in [8], in test [9], in [11] and in test [12] was inactive. The compound was called inactive in test [13] and in test [15].
Turning to `C1C2OC2C2C1C1CC2C2OC12` (configuration not stated), the Potency result in [2], in [3], in test [4], in test [5], in test [19] and in test [7] was “inactive” in each case. Further, the Potency entry in test [10], in test [14] and in test [16] was “inactive” each time. In addition, the outcome in test [20], in test [6], in test [8], in [9], in test [11] and in test [12] was inactive. The outcome in test [13] and in [15] was inactive.
For the compound `Cn1ccc2cc3c(cc21)CCN3C(=O)Nc1cccnc1`, the Potency result in test [1], in test [3], in test [4], in [5], in [7] and in [10] was “inactive” each time. The Potency result in [14], in [16] and in [17] was “inactive” each time. In addition, the Potency in [2] is 11.9 µM (active). The compound was called inactive in test [6], in [8], in [9], in test [11], in test [12] and in [15].
Consider `Fc1ccccc1-c1ccccc1`, for which the Potency result in [1], in test [2], in [3], in test [4], in test [5] and in [10] was “inactive” in each case. For the same compound, the Potency result in test [14], in test [16], in [17] and in test [18] was “inactive” each time. Moreover, the call in test [20], in test [6], in test [8], in [9], in test [11] and in test [12] was inactive. In addition, the result in [13] and in [15] was inactive.
On to `CC(C)COC(=O)c1ccccc1O`, for which the Potency result in test [1], in test [2], in test [3], in test [4], in [5] and in test [10] was “inactive” in each case. The Potency result in test [14], in test [16], in [17] and in test [18] was “inactive” each time. Also, the outcome in test [20], in [6], in test [8], in test [9], in test [12] and in [13] was inactive. In test [15], the compound was classed as inactive.
With `CC(=O)CCc1ccc(O)cc1`, the Potency entry in test [1], in test [2], in test [3], in test [4], in test [7] and in test [10] was “inactive” throughout. Also, the Potency result in [14] and in test [16] was “inactive” in each case. Also, the outcome in [20], in test [6], in test [8], in test [9], in test [11] and in test [12] was inactive. The outcome in [13] and in [15] was inactive.
With `CC(C)(O)c1ccccc1`, the Potency result in test [1], in [2], in [3], in [4], in test [5] and in test [7] was “inactive” each time. Also, the Potency result in test [10], in test [14], in test [16] and in test [18] was “inactive” in each case. In addition, the outcome in [6], in [8], in test [9], in test [11], in test [12] and in [13] was inactive. Also, in test [15], the compound was classed as inactive.
On to `CCC(=O)Nc1cccc(N)c1`, for which the Potency entry in [1], in test [2], in test [3], in [4], in test [5] and in test [10] was “inactive” each time. For the same compound, the Potency result in test [14], in test [16], in [17] and in test [18] was “inactive” each time. Further, the result in [20], in [6], in test [8], in [9], in test [11] and in [12] was inactive. The outcome in [13] and in [15] was inactive.
Turning to `CN(C)N=Nc1ccccc1`, the Potency result in [1], in test [2], in test [3], in test [5], in [7] and in [10] was “inactive” throughout. Further, the Potency result in test [14] and in test [16] was “inactive” in each case. The outcome in [6], in [8], in [9], in test [11], in test [12] and in [13] was inactive. Besides, the result in [15] was inactive.
With `C1COCCO1`, the Potency entry in [1], in [2], in [3], in [4], in test [7] and in [10] was “inactive” each time. The Potency result in test [14] and in test [16] was “inactive” throughout. For the same compound, the result in test [20], in test [6], in test [8], in test [9], in test [11] and in test [12] was inactive. The outcome in [13] and in [15] was inactive.
With `COC(=O)[C@H]1[C@H]2C[C@@H]3c4[nH]c5cc(OC)ccc5c4CCN3C[C@H]2C[C@@H](OC(=O)COc2ccc(OC)cc2)[C@@H]1OC`, the Potency result in [1], in test [2], in test [3], in test [4], in test [5] and in [10] was “inactive” throughout. For the same compound, the Potency entry in test [14], in test [16] and in test [17] was “inactive” each time. Also, the compound was classed as inactive in [20], in [6], in test [8], in test [9], in test [11] and in test [12]. Further, the call in [13] and in [15] was inactive.
